Results from PubChem BioAssay (Tox21).
Inconclusive results are not listed. Activity calls are given as the source filed them. Unless noted, the call rests on the fitted dose curve.

Columns and labels:
[1] = Nuclear factor erythroid 2-related factor 2/antioxidant responsive element (Nrf2/ARE) small molecule agonists: qHTS cell viability counter screen in human keratinocytes (AID 1919968; active means well fitted curve in the direction sought with a large enough effect in the repeat runs; an effect the other way counts as inactive or inconclusive; further: nearly all actives have a fitted effect of over 55% in size)
Summary of the method: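 Measured as CellTiter-Fluor fluorescence, this readout tracks cytotoxicity in the same wells as the ARE-luciferase screen. HaCaT reporter cells (1,500/well) received compounds after a 5 h pre-incubation and were exposed for 23 h.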

[2] = Nuclear factor erythroid 2-related factor 2/antioxidant responsive element (Nrf2/ARE) small molecule agonists: luciferase reporter gene qHTS assay in human keratinocytes (AID 1919969); further: nearly all actives have a fitted effect of over 35% in size; further: potency means the concentration at half of the fitted maximal effect
[3] = molecular target: Gonadotropin-releasing hormone receptor (Homo sapiens) (UniProt P30968); experiment: Human gonadotropin-releasing hormone receptor (GnRHR) small molecule agonists, calcium flux assay in GnRHR-HEK293 cells (AID 1920063); further: nearly all actives have a fitted effect of over 35% in size
Summary of the method: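 Fluorescence kinetics (480 nm excitation, 540 nm emission; 3 min, 1 s steps) report calcium mobilisation in human GnRHR-HEK293 cells in agonist mode. Dye incubation: 1 h, 37 C.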

[4] = molecular target: KiSS-1 receptor (Homo sapiens) (UniProt Q969F8); experiment: Human kisspeptin (KISS1R) small molecule agonists, calcium flux assay in KISS1R-HEK293 cells (AID 1920064; active means well fitted curve in the direction sought with a large enough effect in the repeat runs; an effect the other way counts as inactive or inconclusive)
Summary of the method: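 Measures KISS1R agonism through calcium-sensitive dye fluorescence in stably transfected HEK293 cells, read for 3 min after pin-tool compound delivery; 15-point titrations in triplicate.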

[5] = G protein-coupled receptor (GPCR) small molecule agonists, calcium flux assay: HEK293 wild type cell line counter screen (AID 1920065)
Summary of the method: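 Readout: fluorescence at 480 nm excitation/540 nm emission, sampled at 1 s intervals for 3 min. Cells had been cultured 18 h, then dye-loaded 1 h at 37 C before compound or ATP addition.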

[6] = p53 small molecule agonists, cell-based qHTS assay with human liver microsomes (AID 1963577);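 further: p53 response element beta-lactamase reporter cells with liver microsomes plus NADPH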
Summary of the method: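 With metabolic activation: human liver microsomes (0.5 mg/mL final) plus NADPH (0.5 mg/mL final) added alongside compounds to p53RE-bla cells; 16 h 37 C exposure; beta-lactamase read by LiveBLAzer fluorescence.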

[7] = p53 small molecule agonists, cell-based qHTS assay with human liver microsomes: qHTS cell viability counter screen (AID 1963579); further: nearly all actives have a fitted effect of over 45% in size
Summary of the method: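 Metabolic activation used human liver microsomes and NADPH, both 0.5 mg/mL final, over 16 hours at 37 C on p53RE-bla cells (4,000/well). Cytotoxicity measured by CellTiter-Glo luminescence, 30 min at room temperature.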

[8] = p53 small molecule agonists, cell-based qHTS assay with rat liver microsomes: qHTS cell viability counter screen (AID 1963580); further: nearly all actives have a fitted effect of over 45% in size
Summary of the method: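 p53RE-bla HCT-116 cells (4,000/well) rested 5 h at 37 C, then given Tox21 compounds in DMSO with rat liver microsomes (0.5 mg/mL final) plus NADPH (0.5 mg/mL final) for 16 h at 37 C. Viability read by CellTiter-Glo luminescence after 30 min at room temperature.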

[9] = p53 small molecule agonists, cell-based qHTS assay: qHTS cell viability counter screen (AID 1963581); further: nearly all actives have a fitted effect of over 45% in size
Summary of the method: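 In the same plates used for the p53 bla reporter, HCT-116 cells given compounds for 16 h at 37 C received CellTiter-Glo; luminescence was recorded 30 min later at room temperature.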

[10] = p53 small molecule agonists, cell-based qHTS assay (AID 1963582; active means well fitted activation curve with a large enough effect in the signal ratio in the repeat runs, not every such curve was filed as active; the % refers to the signal ratio; further: potency means the concentration at half of the fitted maximal effect)
Summary of the method: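 Compounds are pin-transferred in DMSO onto p53RE-bla cells and incubated 16 h at 37 C. The B/G FRET beta-lactamase substrate is then applied for 2 h at RT and fluorescence recorded.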

[11] = cAMP Responsive Elements (CRE) small molecule agonists, cell-based qHTS assay (AID 1963590)
Summary of the method: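 Cell line: CRE-bla HEK 293T; medium DMEM/10% dialyzed FBS/0.1 mM NEAA/1 mM pyruvate/25 mM HEPES; 3 h compound exposure; beta-lactamase FRET readout after 2 h substrate loading at RT.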

[12] = molecular target: Beta-2 adrenergic receptor (Homo sapiens) (UniProt P07550); experiment: Adrenergic beta2 receptor (ADRB2) small molecule antagonists, cell-based qHTS assay (AID 1963592); further: series mostly up to about 92 µM; nearly all actives have a fitted effect of over 50% in size
Summary of the method: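 Cells (CHO, stable ADRB2 overexpression) incubated 18-20hr at 37C; compounds added from DMSO; agonist mix (1nM isoproterenol, 100uM IBMX, 25uM Ro-20-1724) added; 0.5hr RT; d2-cAMP and anti-cAMP-cryptate added; 1hr RT; 665/615 nm read.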

[13] = molecular target: D(2) dopamine receptor (Homo sapiens) (UniProt P14416); experiment: Dopamine D2 receptor (DRD2) small molecule agonists, cell-based qHTS assay (AID 1963594); further: nearly all actives have a fitted effect of over 35% in size
Summary of the method: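 HEK293 cells stably expressing DRD2 were cultured 24 h at 37 C, then given Ro20-1724 (0.1 mM final) and compounds for 10 min at room temperature. NKH477 (200nM) was then added for 30 min. cAMP was read by HTRF.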

[14] = molecular target: D(2) dopamine receptor (Homo sapiens) (UniProt P14416); experiment: Dopamine D2 receptor (DRD2) small molecule antagonists, cell-based qHTS assay (AID 1963595; active means well fitted inhibition curve with a large enough effect in the signal ratio in the repeat runs, with a control signal flat; the % refers to the signal ratio)
Summary of the method: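 DRD2-HEK293; 0.1 mM Ro20-1724; cpd 10 min RT; NKH477 200 nM + quinpirole 12 nM, 30 min RT; HTRF cAMP (cAMP-d2/anti-cAMP cryptate), 665/620 nm ratio after 1 h.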

[15] = molecular target: 5-hydroxytryptamine receptor 2A (Homo sapiens) (UniProt P28223); experiment: 5-hydroxytryptamine receptor 2A (HTR2A) small molecule agonists, cell-based qHTS assay (AID 1963587); further: nearly all actives have a fitted effect of over 30% in size
Summary of the method: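 HTR2A-CHO cells, plated 18 h at 37 C/5% CO2, dye-loaded 1 h at 37 C; compounds in DMSO added by pin tool (agonist mode). Intracellular calcium flux read as kinetic fluorescence on FDSS over 2 min at 1 s intervals.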

[16] = molecular target: Muscarinic acetylcholine receptor M1 (Homo sapiens) (UniProt P11229); experiment: Cholinergic receptor muscarinic 1 (CHRM1) small molecule agonists, cell-based qHTS assay (AID 1963589); further: nearly all actives have a fitted effect of over 35% in size
Summary of the method: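 Each compound was tested at 15 concentrations across three independent runs on dye-loaded CHO cells stably expressing human CHRM1, reading intracellular calcium fluorescence kinetically at 1 sec intervals.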

[17] = cAMP Responsive Elements (CRE) small molecule antagonists, cell-based qHTS assay (AID 1963591; active means well fitted inhibition curve with a large enough effect in the signal ratio in the repeat runs, not every such curve was filed as active; the % refers to the signal ratio)
Summary of the method: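 Inhibition of NKH477-driven (0.25 uM final) CRE-beta-lactamase signal in HEK293T cells, 3 h compound exposure at 37 °C, detected by FRET substrate fluorescence.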

[18] = p53 small molecule agonists, cell-based qHTS assay with rat liver microsomes (AID 1963578)
Summary of the method: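 Metabolic activation by rat liver microsomes and NADPH, each 0.5 mg/mL final, added right after compounds to p53RE-bla reporter cells (4,000/well, plated 5 h earlier). 16 h at 37 C, then LiveBLAzer substrate for 2 h at room temperature in the dark; fluorescence read-out.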

[19] = molecular target: 5-hydroxytryptamine receptor 2A (Homo sapiens) (UniProt P28223); experiment: 5-hydroxytryptamine receptor 2A (HTR2A) small molecule antagonists, cell-based qHTS assay (AID 1963586); further: nearly all actives have a fitted effect of over 45% in size
Summary of the method: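 Antagonist-mode intracellular calcium assay: DOI (4 nM) added after 5 min compound pre-incubation at room temperature to dye-loaded HTR2A-CHO cells. Fluorescence followed for 3 min, sampled every second.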

[20] = molecular target: Muscarinic acetylcholine receptor M1 (Homo sapiens) (UniProt P11229); experiment: Cholinergic receptor muscarinic 1 (CHRM1) small molecule antagonists, cell-based qHTS assay (AID 1963588); further: nearly all actives have a fitted effect of over 40% in size
Summary of the method: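 CHRM1-CHO calcium-flux assay, antagonist mode. Cells were seeded 18 h, dye-loaded 1 h at 37 C and given compound for 5 min at RT, then acetylcholine was added at 50nM. FDSS fluorescence was read 3 min; 15 concentrations, three runs.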
On the % scale 0 is the no-effect control and ±100 the full control effect.

Chain of Gonadotropin-releasing hormone receptor (Homo sapiens) (P30968 whole entry, looked up): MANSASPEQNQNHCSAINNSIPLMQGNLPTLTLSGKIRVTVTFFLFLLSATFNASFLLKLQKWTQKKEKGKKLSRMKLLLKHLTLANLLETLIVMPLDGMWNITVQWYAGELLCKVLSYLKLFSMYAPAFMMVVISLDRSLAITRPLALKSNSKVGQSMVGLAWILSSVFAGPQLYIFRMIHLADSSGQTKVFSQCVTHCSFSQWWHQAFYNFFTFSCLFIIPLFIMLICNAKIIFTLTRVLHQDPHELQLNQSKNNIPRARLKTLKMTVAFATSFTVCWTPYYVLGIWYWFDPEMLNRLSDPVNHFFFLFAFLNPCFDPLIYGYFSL
Chain of 5-hydroxytryptamine receptor 2A (Homo sapiens) (P28223 whole entry, looked up): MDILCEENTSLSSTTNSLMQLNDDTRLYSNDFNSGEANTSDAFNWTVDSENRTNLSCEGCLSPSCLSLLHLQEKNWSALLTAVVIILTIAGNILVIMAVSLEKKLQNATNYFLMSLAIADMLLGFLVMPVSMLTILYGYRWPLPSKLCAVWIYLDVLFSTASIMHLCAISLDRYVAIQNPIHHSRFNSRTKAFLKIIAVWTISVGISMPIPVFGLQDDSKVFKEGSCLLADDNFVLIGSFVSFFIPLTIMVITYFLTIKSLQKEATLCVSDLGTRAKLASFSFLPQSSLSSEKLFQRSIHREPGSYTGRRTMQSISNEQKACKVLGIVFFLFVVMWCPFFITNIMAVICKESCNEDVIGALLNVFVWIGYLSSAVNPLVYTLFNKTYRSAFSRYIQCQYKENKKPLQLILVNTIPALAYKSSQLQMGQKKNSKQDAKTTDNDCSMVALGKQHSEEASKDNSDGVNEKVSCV
Chain of Beta-2 adrenergic receptor (Homo sapiens) (P07550 whole entry, looked up): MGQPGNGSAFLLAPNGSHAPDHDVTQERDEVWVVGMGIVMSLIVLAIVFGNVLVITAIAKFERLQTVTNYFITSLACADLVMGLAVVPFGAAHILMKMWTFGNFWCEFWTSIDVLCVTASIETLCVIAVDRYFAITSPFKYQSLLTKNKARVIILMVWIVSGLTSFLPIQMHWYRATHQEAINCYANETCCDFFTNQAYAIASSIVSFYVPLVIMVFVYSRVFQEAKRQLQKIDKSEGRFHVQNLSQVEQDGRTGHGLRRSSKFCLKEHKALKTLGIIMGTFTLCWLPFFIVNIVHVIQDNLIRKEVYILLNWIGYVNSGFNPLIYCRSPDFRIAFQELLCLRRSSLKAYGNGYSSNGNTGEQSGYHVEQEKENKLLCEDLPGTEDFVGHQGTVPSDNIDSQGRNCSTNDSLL
Chain of KiSS-1 receptor (Homo sapiens) (Q969F8 whole entry, looked up): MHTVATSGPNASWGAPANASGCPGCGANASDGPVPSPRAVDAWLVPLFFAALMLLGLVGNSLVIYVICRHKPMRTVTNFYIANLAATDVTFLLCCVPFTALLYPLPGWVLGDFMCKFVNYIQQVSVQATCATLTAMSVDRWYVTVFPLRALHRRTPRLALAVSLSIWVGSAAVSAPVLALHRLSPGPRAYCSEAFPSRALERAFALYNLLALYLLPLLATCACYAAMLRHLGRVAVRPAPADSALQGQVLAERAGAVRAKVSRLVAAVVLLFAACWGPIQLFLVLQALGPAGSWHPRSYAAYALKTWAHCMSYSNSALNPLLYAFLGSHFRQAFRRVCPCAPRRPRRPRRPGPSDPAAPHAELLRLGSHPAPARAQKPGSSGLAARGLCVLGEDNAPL
Chain of Muscarinic acetylcholine receptor M1 (Homo sapiens) (P11229 whole entry, looked up): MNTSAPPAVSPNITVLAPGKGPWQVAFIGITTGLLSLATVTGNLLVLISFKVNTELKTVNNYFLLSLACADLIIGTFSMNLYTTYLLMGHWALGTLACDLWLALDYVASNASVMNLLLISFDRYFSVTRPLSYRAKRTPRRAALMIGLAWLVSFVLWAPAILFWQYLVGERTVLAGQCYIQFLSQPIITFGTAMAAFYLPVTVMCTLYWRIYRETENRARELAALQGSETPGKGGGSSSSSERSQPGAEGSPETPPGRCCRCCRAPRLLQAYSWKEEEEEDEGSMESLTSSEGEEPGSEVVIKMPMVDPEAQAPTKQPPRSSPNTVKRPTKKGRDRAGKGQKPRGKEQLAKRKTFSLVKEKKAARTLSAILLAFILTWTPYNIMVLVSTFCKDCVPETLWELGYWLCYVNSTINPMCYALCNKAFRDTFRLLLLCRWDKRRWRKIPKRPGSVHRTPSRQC
Chain of D(2) dopamine receptor (Homo sapiens) (P14416 whole entry, looked up): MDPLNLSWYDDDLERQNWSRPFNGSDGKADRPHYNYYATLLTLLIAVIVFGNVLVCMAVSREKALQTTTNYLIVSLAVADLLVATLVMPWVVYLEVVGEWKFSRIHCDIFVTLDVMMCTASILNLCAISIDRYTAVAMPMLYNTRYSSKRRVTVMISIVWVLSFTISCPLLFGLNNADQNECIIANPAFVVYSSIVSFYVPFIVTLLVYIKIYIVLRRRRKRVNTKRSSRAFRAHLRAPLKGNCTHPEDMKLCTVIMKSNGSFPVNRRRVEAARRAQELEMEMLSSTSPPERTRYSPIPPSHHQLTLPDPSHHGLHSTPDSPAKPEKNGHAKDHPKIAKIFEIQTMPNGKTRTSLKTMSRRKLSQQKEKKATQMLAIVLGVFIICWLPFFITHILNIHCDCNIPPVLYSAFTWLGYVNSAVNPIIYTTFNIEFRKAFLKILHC

CN1C(=O)OC(C)(C)C1=O
inactive: Potency [1] | Potency [2] | Potency [3] | outcome [4] | outcome [5] | Potency [6] | Potency [7] | Potency [8] | Potency [9] | Potency [10] | Potency [11] | Potency [12] | Potency [13] | Potency [14]

O=C(CCN1CCN2CCCC2C1)N1c2ccccc2Sc2ccc(Cl)cc21 (stereo unspecified)
inactive: activity change, negative = cytotoxicity [1] -13.5% [at 19 µM] | activity, positive = activation [2] -8.3% [at 19 µM] | activity change [3] 0.23% [at 11.8 µM, active compounds read high] | activation [4] -1.39% [at 15.8 µM] | activation [5] 0.367% [at 11.8 µM] | activation [6] -1.04% [at 13.5 µM] | activity change, negative = cytotoxicity [7] -1.69% [at 13.5 µM] | activity change, negative = cytotoxicity [8] 2.61% [at 13.5 µM] | activity change, negative = cytotoxicity [9] -8.91% [at 13.5 µM] | activation [10] -0.768% [at 13.5 µM] | activation [15] -9.57% [at 15.9 µM] | activation [16] 0.0294% [at 15.8 µM] | activation [11] 0.0795% [at 19 µM] | activity change, negative = inhibition [17] -4.08% [at 18.9 µM] | activity change, negative = inhibition [12] 0.603% [at 19 µM] | activation [13] -31% [at 19 µM] | activity change, negative = inhibition [14] -8.25% [at 18.9 µM]

CC(=O)Oc1cc2c(s1)CCN(C(C(=O)C1CC1)c1ccccc1F)C2 (stereo unspecified)
inactive: Potency [1] | Potency [2] | Potency [3] | outcome [4] | outcome [5] | Potency [6] | Potency [18] | Potency [9] | Potency [19] | Potency [15] | Potency [16] | Potency [12] | Potency [13] | Potency [14]

CNC(=O)c1ccccc1Sc1ccc2c(/C=C/c3ccccn3)n[nH]c2c1
active: Potency [2] 84.1 nM | Potency [10] 1410 nM
inactive: Potency [1] | Potency [3] | outcome [4] | outcome [5] | Potency [6] | Potency [7] | Potency [8] | Potency [9] | Potency [15] | Potency [16] | Potency [12] | Potency [13] | Potency [14]

COc1cc(C(=O)OC(COCCC(C)C)CN2CCOCC2)cc(OC)c1OC (stereo unspecified)
inactive: Potency [1] | Potency [2] | Potency [3] | outcome [4] | outcome [5] | Potency [6] | Potency [7] | Potency [8] | Potency [9] | Potency [10] | Potency [15] | Potency [20] | Potency [16] | Potency [13] | Potency [14]

CCN(CC)CCOC(=O)C(Cc1cccc2ccccc12)CC1CCCO1 (stereo unspecified)
inactive: Potency [1] | Potency [2] | Potency [3] | outcome [4] | outcome [5] | Potency [6] | Potency [18] | Potency [9] | Potency [15] | Potency [20] | Potency [16] | Potency [11] | Potency [12] | Potency [13] | Potency [14]

N#CCC(=O)NN
inactive: Potency [1] | Potency [2] | Potency [3] | outcome [4] | outcome [5] | Potency [6] | Potency [7] | Potency [8] | Potency [9] | Potency [10] | Potency [20] | Potency [16] | Potency [11] | Potency [17] | Potency [12] | Potency [13] | Potency [14]

CCOc1cc([N+](=O)[O-])c(OCC)cc1N1CCOCC1
inactive: Potency [1] | Potency [2] | Potency [3] | outcome [4] | outcome [5] | Potency [6] | Potency [7] | Potency [8] | Potency [9] | Potency [10] | Potency [19] | Potency [15] | Potency [16] | Potency [13]
